About 2,000 (0.91%) of roughly 220,000 compounds were called active. Inconclusive results (about 2%) are left out. Not all results are given here. Measured potencies and affinities stand elsewhere. Values without a mark were called inactive. No stated cut-off is given here; in the data, inconclusive means inhibition above about 80% without an active follow-up result; inactive means below that; test concentration not stated here.

These results are taken from PubChem BioAssay AID1626 (SRMLSC, 2009).

The experiment can be described thus: M. tuberculosis H37Rv growth inhibitors, H37Rv strain (AID 1626).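 Further: bacteria incubated seven days before Alamar blue readout; 0% = bacteria only wells and 100% = bacteria with antibiotic wells.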 Conditions: stronger effect = higher value, concentration not given here.
For the compound `CCOc1ccc(NC(=O)CSc2nccn2C)cc1`, the inhibition is -4.59%.

`Cc1ccc(NC(=O)CSC2=NCCN2)cc1`: the inhibition was -0.03%.

`CCCCOc1ccc(NC(=O)CN2CCN(C(=O)OCC)CC2)cc1`: the inhibition was -7.38%.

Consider `COc1cc2c(cc1OC)C(c1ccco1)CC(=O)N2` (stereo not drawn), for which the inhibition was -0.34%.

Regarding `CC(=O)Nc1ccc(/C=C/c2ccc3c([N+](=O)[O-])cccc3n2)cc1`, the inhibition is -0.6%.

Turning to `COc1cc(/C=C/c2ccc3cccc([N+](=O)[O-])c3n2)ccc1OCC(=O)O`, the inhibition was 6.21%.

Regarding `Cc1ccc(C(c2sc3nc(C)nn3c2O)N2CCOCC2)cc1` (stereo not drawn), the inhibition is -3.42%.

Regarding `CCOC(=O)c1ccc(NC(=O)c2nc[nH]c2C(=O)NC)cc1`, the inhibition was -7.95%.

As to `CCOC(=O)c1ccc(NC(=O)c2nc[nH]c2C(=O)N[C@@H](CC(C)C)C(=O)OCc2ccccc2)cc1`, the inhibition is -7.55%.

Turning to `COc1ccc(NC(=O)c2nc[nH]c2C(=O)N[C@@H](C)C(=O)OC(C)(C)C)cc1`, the inhibition is 5.92%.

As for `Cc1ccc(NC(=O)c2nc[nH]c2C(=O)Nc2ccc(C)cc2)cc1`, the inhibition was -0.81%.

As to `CNC(=O)c1[nH]cnc1C(=O)Nc1ccc(OC)cc1`, the inhibition was 5.16%.

Turning to `CNC(=O)c1[nH]cnc1C(=O)Nc1ccc(C)cc1`, the inhibition was 16.9%.

For the compound `Cc1ccc(CSc2ncnc3ccccc23)cc1`, the inhibition was 5.46%.

On to `CCCOc1ccc(C(=O)NCC2OCCc3ccccc32)cc1OC` (stereo not drawn), for which the inhibition is -1.65%.

In the case of `CCOC(=O)C1CCCN(C2CC(=O)N(c3cccc(C)c3)C2=O)C1` (stereo not drawn), the inhibition is -3.61%.

As to `CN(C)c1c(F)cc(C(=O)NCc2ccccc2)cc1F`, the inhibition is -11.1%.

For `CN(CC(=O)Nc1ccc(Cl)cc1)CC(=O)Nc1cc(Cl)ccc1C#N`, the inhibition is -1.32%.

With `ClCc1csc(N/N=C/c2cccs2)n1`, the inhibition is -4.27%.

As to `CNc1nc(OC)nc(N2CCOCC2)n1`, the inhibition was -9.75%.

On to `CSc1cccc(CN2CCN(Cc3ccccc3)C(CCO)C2)c1` (stereo not drawn), for which the inhibition was 3.04%.

For the compound `O=C1c2ccccc2S(=O)(=O)c2cc(C(=O)N3CCN(c4ccc(Cl)cn4)CC3)ccc21`, the inhibition is 5.58%.

As for `CSc1nnc(-c2ccccc2)c(-c2ccccc2)n1`, the inhibition was 13.9%.

Consider `CSc1ncc(-c2ccccc2)cn1`, for which the inhibition is 2.05%.

Take `COc1ccccc1-c1ccc(SCc2ccc(F)cc2)nn1`: the inhibition is -3.99%.

Take `O=C(O)/C=C/C(=O)Nc1ccc(C(=O)c2ccccc2)cc1`: the inhibition is -9.86%.

For the compound `CCOc1ccc(-c2cn3ccccc3n2)cc1`, the inhibition is 1.22%.

As to `CCOC(=O)c1cccc(S(=O)(=O)N(CCO)Cc2cc3cc(OC)ccc3[nH]c2=O)c1`, the inhibition was -6.73%.

As to `COc1ccc(NCc2nc3ccccc3n2CCOc2ccccc2)cc1`, the inhibition was 77.4%.

In the case of `Cc1ccc(NCc2nc3ccccc3n2CCOc2ccccc2)cc1`, the inhibition was 4.17%.

Regarding `CC(OC(=O)C1CC1)C(=O)Nc1cc(C(F)(F)F)ccc1Cl` (stereo not drawn), the inhibition was -2.2%.

For the compound `CC(C)C(OC(=O)c1ccccc1)c1nccc2ccccc12` (stereo not drawn), the inhibition was 1.56%.

For `O=C(OC(c1ccccc1)c1nccc2ccccc12)c1cccc([N+](=O)[O-])c1` (stereo not drawn), the inhibition is 2.31%.

In the case of `O=C(CC1SC(=Nc2ccccc2)N(CCc2c[nH]c3ccccc23)C1=O)Nc1ccccc1F` (stereo not drawn), the inhibition is 11.6%.

With `COc1cc(/C=C(\C#N)C(=O)NCC2CCCO2)cc(OC)c1OC` (stereo not drawn), the inhibition was 2.41%.

For `CCCCCCN1C=CC=C/C1=C/C=C(C#N)C#N`, the inhibition is -1.95%.

As to `CCCOc1ccc(C(=O)C(CN2CCOCC2)c2ccccc2)cc1` (stereo not drawn), the inhibition was 78.9%.

As for `CCCCOc1ccc(C(=O)C(CN2CCOCC2)c2ccccc2)cc1` (stereo not drawn), the inhibition was 66.5%.

Regarding `COc1ccc(C(O)C(CN2CCOCC2)c2ccccc2)cc1F` (stereo not drawn), the inhibition was -9.62%.

Consider `COc1ccc(C(=O)CN2CCOCC2)cc1F`, for which the inhibition is -8.03%.

For the compound `CC(NC1CCCCC1)C(O)C12CC3CC(CC(C3)C1)C2` (stereo not drawn), the inhibition is -0.62%.

With `CCn1nc(C(=O)OCC(=O)c2cc(C)n(Cc3cccs3)c2C)c2ccccc2c1=O`, the inhibition is -3.97%.

Consider `CN1CCN(NC(=O)c2cccc(C(F)(F)F)c2)CC1`, for which the inhibition was -1.25%.

As to `CCNc1nc(NC(C)(C)C)nc(N(C#N)CC)n1`, the inhibition was 2.33%.

Turning to `Cc1cccn2c(=O)c(C=Nc3ccccc3)c(NCCO)nc12`, the inhibition was 2.59%.

Take `COc1ccc(Nc2nc3c(C)cccn3c(=O)c2C=NCc2ccccc2)cc1`: the inhibition is 10.2%.

For `COc1cc(C(=O)OCC(=O)NC2CCS(=O)(=O)C2)c([N+](=O)[O-])cc1OC` (stereo not drawn), the inhibition was -0.03%.

In the case of `COC(CC(=O)NNC(=S)Nc1ccc(Cl)cc1)OC`, the inhibition was 4.27%.

In the case of `CCOC(=O)C1=C(N)N(c2ccc(N3CCCCC3)cc2)C(=O)C1`, the inhibition is -16.5%.

Regarding `Cc1ccc([N+](=O)[O-])cc1NC(=O)CN(C(=O)c1ccc(Cl)cc1)C1CCCCC1`, the inhibition was 3.68%.

Turning to `O=C(CN(C(=O)c1ccccc1Cl)C1CCCCC1)Nc1ccc(Cl)c([N+](=O)[O-])c1`, the inhibition is -3.85%.

In the case of `Cc1ccccc1NC(=O)C(=O)NCCCN1CCOCC1`, the inhibition is -3.37%.

Turning to `COc1cc(C(=O)O/N=C(\N)c2cccc([N+](=O)[O-])c2)cc(OC)c1OC`, the inhibition was -4%.

Consider `COc1cc(/C=C/C(=O)c2ccc(O)cc2)ccc1OCC#N`, for which the inhibition is 17.5%.

Turning to `COc1cccc(C(=O)/C=C/c2ccc(SC)cc2)c1`, the inhibition was 5.8%.

As for `COc1cccc(OCCNC(=O)c2cccc(OC)c2)c1`, the inhibition was 4.61%.

On to `O=C(NCCOc1ccccc1)c1cc(C(=O)NCCOc2ccccc2)cc([N+](=O)[O-])c1`, for which the inhibition is 15.8%.

`COc1cc(/C=C/C(=O)c2ccc(C)c([N+](=O)[O-])c2)cc(OC)c1O`: the inhibition is 9.83%.

In the case of `COc1cc(/C=C/C(=O)c2ccc(C)cc2)ccc1OCC#N`, the inhibition was 8.8%.

`COc1cccc(/C=C/C(=O)c2ccc(C)c([N+](=O)[O-])c2)c1`: the inhibition is 17.5%.

Turning to `CC(=O)c1c(C)[nH]c(C(=O)CSc2nnc(CN3CCCCCC3=O)n2-c2ccccn2)c1C`, the inhibition is -2.46%.

On to `Cc1ccc(C(=O)N(c2ccccc2)C2CC(C)N(C(=O)c3ccco3)c3ccccc32)cc1` (stereo not drawn), for which the inhibition is 0.9%.

For `CCn1c(SCC(=O)Nc2nccs2)nnc1-c1ccccc1`, the inhibition is -4.51%.

With `Clc1cc2nc[nH]c2cc1Cl`, the inhibition was -8.63%.

For `CCCc1cc(=O)[nH]c(SCc2csc(-c3ccccc3)n2)n1`, the inhibition was -1.65%.

As for `Nc1nnc(-c2cccc(F)c2)s1`, the inhibition is 1%.

Turning to `CC1CN(c2ccc(S(=O)(=O)N3CCOCC3)cn2)CC(C)O1` (stereo not drawn), the inhibition is -1.99%.

For the compound `CC(=O)c1cc(C#N)c(SCc2ccc(F)cc2)nc1C`, the inhibition is -3.8%.

In the case of `Cc1ccc(S(=O)(=O)CCN2CCC(n3cccc3)CC2)cc1`, the inhibition is -2.9%.

`COc1cc(/C=C/C(=O)c2ccccc2O)cc(OC)c1OC`: the inhibition is -1.73%.

Take `COc1cc(/C=C/C(=O)OCC(=O)NC(=O)NC(C)(C)C)ccc1OCC#N`: the inhibition is 53.3%.

For the compound `COc1cc(/C=C/C(=O)OCC(=O)NC(=O)NC(C)C)ccc1OCC#N`, the inhibition was 11.7%.

`COc1ccc(Oc2ccc(/C=C/C(=O)c3cccc(OC)c3)cc2[N+](=O)[O-])cc1`: the inhibition is 4.34%.

On to `O=C(/C=C/c1ccc(N2CCCCC2)c([N+](=O)[O-])c1)c1ccc(O)cc1`, for which the inhibition is 52.4%.

For the compound `O=C(/C=C/c1cccc([N+](=O)[O-])c1)Nc1ccc(NC(=O)c2cccs2)cc1`, the inhibition is 3.17%.

For the compound `O=C(/C=C/c1cccc([N+](=O)[O-])c1)Nc1cccc(NC(=O)c2cccs2)c1`, the inhibition was 13.1%.

As to `COc1cc(/C=C/C(=O)O)cc(OC)c1OC`, the inhibition was -1.87%.

Consider `CCN(C(=O)CSc1nnc(-c2ccc(Cl)cc2)n1C)C1CCS(=O)(=O)C1` (stereo not drawn), for which the inhibition was 1.77%.

For `O=C(NCc1nnc(SCC(=O)N2CCOCC2)o1)c1cccs1`, the inhibition is 3.48%.

As for `COc1ccc(-n2cc(CNCCN3CCOC3=O)c(-c3ccccc3Cl)n2)cc1`, the inhibition is 2.78%.

Turning to `COC(=O)NC(NC(=S)Nc1cccc(C)c1)C(Cl)(Cl)Cl` (stereo not drawn), the inhibition is -2.36%.

For `CN(C)/C=C/C(=O)c1cccc([N+](=O)[O-])c1`, the inhibition was 6.88%.

With `O=C(/C=C/c1ccc([N+](=O)[O-])cc1)NC1CC2CCC1C2` (stereo not drawn), the inhibition is 73.7%.

Consider `O=C(/C=C/c1ccccc1F)c1ccoc1`, for which the inhibition is 2.06%.

`O=C(/C=C/c1ccccc1)NC1CC2CCC1C2` (stereo not drawn): the inhibition is 0.01%.

With `O=c1c2ccccc2ncn1CCOCCOc1cccc(Br)c1`, the inhibition is -2.48%.

For the compound `CC(C)(C)c1ccc(OCCOc2ccc(C(C)(C)C)cc2NC=O)c(NC=O)c1`, the inhibition was 7.57%.

Regarding `Cc1cc(NC(=O)CSc2ccc(-c3cccc([N+](=O)[O-])c3)nn2)no1`, the inhibition is 13.3%.

For the compound `Cn1c(O)c(N=NC(=O)C2COc3ccccc3O2)c2ccccc21` (stereo not drawn), the inhibition was 2.52%.

Consider `COc1ccc(Br)cc1CN(C)C(C)C(=O)Nc1cc([N+](=O)[O-])ccc1OC` (stereo not drawn), for which the inhibition is 6.06%.

Regarding `O=Nc1c(O)n(Cc2cccc(Cl)c2)c2ccccc12`, the inhibition is -7.32%.

For `c1ccc(Cc2nn3c(COc4ccccc4)nnc3s2)cc1`, the inhibition was 8.35%.

On to `CSc1nc(C)c(Cc2c(F)cccc2Cl)c(=O)[nH]1`, for which the inhibition is -5.44%.

`C=C(C)C1CC=C(CN2CC(C)OC(C)C2)CC1` (stereo not drawn): the inhibition was -0.53%.

For the compound `Cc1ccc2c(Cl)cc(Cl)c(OCC(=O)O)c2n1`, the inhibition was -9.9%.

`Cc1ccc(NC(=O)CN(C)C(=O)COc2c(Cl)cc(Cl)c3ccc(C)nc23)cc1`: the inhibition is 5.82%.

For the compound `COC(=O)COc1c(Cl)cc(Cl)c2ccc(C)nc12`, the inhibition was 70.4%.

Regarding `Cc1ccc2c(Cl)cc(Cl)c(OCC(=O)N(C(C)C)C(C)C)c2n1`, the inhibition was 7.37%.
